Our source for the inhibition values is PubChem BioAssay AID651610 (Broad Institute, 2012).

Screen size: about 360,000 compounds; about 3,900 (1.1%) were called active. Many of the other results were omitted from the sample, so actives are more common in it than they were. Values without a mark were called inactive.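 Rule for the calls: active = mean replicate inhibition score of at least 50 and every replicate individually at or above 50; inconclusive = only one of the two criteria met; inactive = mean below 50 and not all replicates reaching 50.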

The assay is described as follows: blockers of JRFL envelope-mediated fusion – HeLa-JRFL effector, CEM21 target cells, luciferase, primary screen (AID 651610).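 Note: 0% = plate neutral controls and 100% = maraviroc near 300 nM.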 The following applies: HeLa-JRFL Env/CEM21 cell fusion, stronger effect = higher value; at 16.7 µM unless noted.
As to `COc1ccc(NC(=O)N(C)C[C@@H]2OCCCC[C@@H](C)Oc3ccc(N(C)C)cc3C(=O)N([C@H](C)CO)C[C@@H]2C)cc1`, the inhibition (commonly the change of the read-out against control, counted positive when it falls) is 7.61%. Then `C[C@H](CO)N1C[C@H](C)[C@H](CN(C)C)Oc2cc(C#CC3CC3)ccc2S1(=O)=O`, with -1.04%; and `Cc1c(C(=O)Nc2cccc(S(=O)(=O)N3CCOCC3)c2)oc2ccccc12`, with 60.5% [at 12.3 µM] (active). To `CCCCNC(=O)C[C@@H]1C[C@@]2(C(=O)OC)CC(C)(C)CC=C2N(Cc2ccco2)C1=O` belongs 5.33% [at 12.3 µM]; to `CC(C)C[C@@H](COCc1ccc(Cl)cc1)N1CCN(C(=O)c2ccc(Cl)cc2Cl)CCC1=O`, -24.6% [at 12.3 µM]; to `C[C@H]1CCCCO[C@@H](CN(C)C(=O)c2ccccc2)[C@@H](C)CN([C@@H](C)CO)C(=O)c2cc(NS(=O)(=O)c3ccccc3)ccc2O1`, -27.7%. As for `CN1[C@@H]2c3ccc(-c4ccc(F)cc4)c(=O)n3C[C@H]1[C@H](CO)[C@H]2C(=O)NC1CCC1`, the inhibition is 0.501%. Then `C[C@H](CO)N1C[C@H](C)[C@H](CN(C)C(=O)NC2CCCCC2)Oc2ccc(NC(=O)c3ccncc3)cc2CC1=O`, with -6.85%.

`O=C(C[C@@H]1CC[C@H](NC(=O)Nc2cc(F)ccc2F)[C@H](CO)O1)NCc1ccncn1`: the inhibition was 1.2%. To `COc1cc(CNCc2ccc(OC)c3ccccc23)cc(OC)c1OC` belongs 99.1% [at 12.3 µM] (active); to `CCCCC1(C(=O)OCC)NC(c2ccc(O)cc2)C2C(=O)N(c3ccccc3)C(=O)C21` (configuration not stated), 2.85% [at 12.3 µM]; to `COc1ccc(S(=O)(=O)Nc2cccc3c2O[C@H](CN(C)C(=O)NC(C)C)[C@H](C)CN([C@H](C)CO)C3=O)cc1`, -9%. Then `CC(C)NC(=O)N[C@@H]1CC[C@H](CC(=O)NCCN2CCCC2)O[C@@H]1CO`, with 20.3%; and `FC(F)(F)c1ccc(-n2cn[nH]c2=S)cc1`, with 2.89% [at 12.3 µM]; and `O=C(CC(O)(C(F)(F)F)C(F)(F)F)Nc1ccc(Cl)c(Cl)c1`, with 109% [at 12.3 µM] (active). Then `CCCOc1ccc(F)cc1-c1cc(C(=O)NCc2ccc(F)cc2)[nH]n1`, with -16.3% [at 12.3 µM]; and `COCCNc1nc(NCc2ccc(NC(C)=O)cc2)c2sccc2n1`, with -25.8% [at 12.3 µM]. Consider `C[C@H](NC(=O)c1nc[nH]c1C(=O)NCC(=O)OC(C)(C)C)C(=O)OCc1ccccc1`, for which the inhibition is -4.51% [at 12.3 µM]. Take `CCCNC(=O)N(C)C[C@H]1Oc2ncc(-c3ccc(F)cc3)cc2C(=O)N([C@H](C)CO)C[C@H]1C`: the inhibition was -0.986%. Then `N#C[C@H]1[C@@H](c2ccc(C3=CCCCC3)cc2)[C@@H](CO)N1C(=O)NC1CCCCC1`, with 0.133%; and `C[C@@H]1CCCCO[C@@H](CN(C)CC2CCCCC2)[C@H](C)CN([C@H](C)CO)C(=O)c2cc(NC(=O)C3CCCCC3)ccc2O1`, with 68.4% (active); and `CCCN(C)C[C@H]1Oc2ncc(C#CC3CCCCC3)cc2C(=O)N([C@H](C)CO)C[C@@H]1C`, with 18.3%. Then `COc1ccccc1NC(=O)N[C@H]1CC[C@@H](CCn2cc(C3(O)CCCC3)nn2)O[C@@H]1CO`, with -2.19%. Turning to `CO[C@@H]1CN(C)C(=O)c2ccc(NC(=O)c3cccc(Oc4ccccc4)c3)cc2OC[C@H](C)NC[C@@H]1C`, the inhibition is 12.8%. Then `C[C@H](CO)N1C[C@H](C)[C@@H](CN(C)S(=O)(=O)c2cccc(F)c2)OCc2ccccc2-c2c(n(C)c3ccccc23)C1=O`, with 56% (active); and `C[C@H]1CCCCO[C@@H](CN(C)Cc2ccc(C(F)(F)F)cc2)[C@@H](C)CN([C@@H](C)CO)C(=O)c2cc(NC(=O)Nc3ccccc3)ccc2O1`, with 86.8% (active); and `CNC[C@@H]1Oc2c(NC(=O)Nc3ccc(OC)cc3)cccc2C(=O)N([C@@H](C)CO)C[C@@H]1C`, with 5.18%. In the case of `Cc1ccc(Cc2c(-c3ccc(Cl)cc3)nc3c4ccccc4ccn23)cc1`, the inhibition is 0.563% [at 12.3 µM]. As to `C[C@H]1CN([C@@H](C)CO)C(=O)Cc2cc(NC(=O)C3CC3)ccc2O[C@H]1CN(C)C(=O)Nc1ccc(C(F)(F)F)cc1`, the inhibition is 3.78%. To `Cc1noc(C)c1NC(=O)N(C)C[C@@H]1OCCCC[C@@H](C)Oc2ccc(NC(=O)C3CCCCC3)cc2C(=O)N([C@H](C)CO)C[C@@H]1C` belongs -14%; to `COc1ccc(S(=O)(=O)N(C)C[C@H]2Oc3ccc(NC(=O)Nc4ccccc4)cc3CC(=O)N([C@H](C)CO)C[C@@H]2C)cc1`, -2.93%; to `CCOC(=O)c1c(C)[nH]c(C)c1S(=O)(=O)NCCCc1ccco1`, -4.62% [at 12.3 µM]. Then `COc1cccc(/C=N/Nc2ncc(C(F)(F)F)cc2Cl)c1O`, with 74.7% [at 12.3 µM] (active); and `COc1ccccc1CNC(=O)CCCN1C(=O)NC2(CCCC2)C1=O`, with 2.68% [at 12.3 µM]; and `Cc1ccc(F)cc1S(=O)(=O)N[C@@H]1CCN(Cc2ccc(-c3ccccc3)cc2)C1`, with -7.12%. Then `C[C@H](CO)N1C[C@H](C)[C@@H](CN(C)Cc2ccc(C(=O)Nc3ccccc3N)cc2)Oc2c(NC(=O)c3ccc(-c4nccs4)cc3)cccc2C1=O`, with -33.5%; and `Cc1cccc([C@@H]2[C@@H]3C(=O)N(Cc4ccccc4)C(=O)[C@@H]3[C@]3(Cc4ccc(Cl)cc4)C(=O)N(c4cccc(Cl)c4)C(=O)N23)c1`, with -14.5% [at 12.3 µM]. As to `CCOC(=O)c1c(NC(=O)C(C)Sc2c[nH]c3ccccc23)sc2c1CCC2` (configuration not stated), the inhibition is 67% [at 12.3 µM] (active). For the molecule `Cc1ccc(C(NC(=O)C2CCN(CCOc3ccc(Cl)cc3Cl)CC2)c2ccccn2)cc1` (configuration not stated), the inhibition was 6.28% [at 12.3 µM]. To `COc1cncc(-c2cnc3sc(NCCc4ccccn4)nn23)c1` belongs 61.5% [at 12.3 µM] (active); to `C[C@H](CO)N1C[C@H](C)[C@H](CN(C)S(=O)(=O)c2cn(C)cn2)Oc2ccc(NS(=O)(=O)c3ccccc3)cc2C1=O`, 2.2%; to `C[C@@H]1CCCCO[C@@H](CN(C)C(=O)Nc2ccc(C(F)(F)F)cc2)[C@H](C)CN([C@H](C)CO)C(=O)c2cc(NC(=O)C3CCCCC3)ccc2O1`, 14.1%.
